{"source": "PubChem BioAssay (EPA / NIEHS)", "note": "Activity calls are given as the source filed them. How the source made its calls: active means hit-call score of the fitted dose curve at least 0.9, where 1 is the maximum; inactive means score below 0.9.", "data": [{"read-out": "Macrophage colony-stimulating factor (MCSF), CSF1 (gene 1435)", "assay": "BSK_CASM3C_MCSF: BioMAP Diversity Plus: CASM3C Assay for Macrophage colony-stimulating factor (MCSF) Biomarker Activity (AID 2283044);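 further: M-CSF protein amount quantified by ELISA after 24 h exposure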", "conditions": "primary human coronary artery smooth muscle cells; actives raise or lower the signal", "values": [{"molecule": "CCC(C)c1cc([N+](=O)[O-])cc([N+](=O)[O-])c1O", "note": "(stereo not given)", "outcome": "inactive"}, {"molecule": "CCC(=O)O[C@H]1CC[C@H]2[C@@H]3CCC4=CC(=O)CC[C@]4(C)[C@H]3CC[C@]12C", "outcome": "inactive"}, {"molecule": "Clc1ccc(C(Cl)(Cl)Cl)cc1", "outcome": "inactive"}, {"molecule": "Oc1ccc(Cl)cc1Cl", "outcome": "inactive"}, {"molecule": "C[C@]12CCC(=O)C=C1CC[C@@H]1[C@@H]2CC[C@@]2(C)[C@H]1CC[C@]2(C)O", "outcome": "inactive"}, {"molecule": "CC(C)C(=O)OCC(C)(C)C(OC(=O)C(C)C)C(C)C", "note": "(stereo not given)", "outcome": "inactive"}, {"molecule": "O=NN(c1ccccc1)c1ccccc1", "outcome": "inactive"}, {"molecule": "Oc1ccc(C(c2ccc(O)cc2)(C(F)(F)F)C(F)(F)F)cc1", "outcome": "inactive"}, {"molecule": "CCCCCCOC(=O)c1ccccc1C(=O)OCCCCCC", "outcome": "inactive"}, {"molecule": "Sc1ccccc1", "outcome": "inactive"}, {"molecule": "Clc1ccc(C(c2ccccc2Cl)C(Cl)(Cl)Cl)cc1", "note": "(stereo not given)", "AC50": "13.8 µM (active)"}, {"molecule": "c1cc2ccc3cccc4ccc(c1)c2c34", "outcome": "inactive"}, {"molecule": "CCCN(CCC)N=O", "outcome": "inactive"}]}, {"read-out": "Low-density lipoprotein receptor (LDLR), LDLR (gene 3949)", "assay": "BSK_CASM3C_LDLR: BioMAP Diversity Plus: CASM3C Assay for Low-density lipoprotein receptor (LDLR) Biomarker Activity (AID 2283045);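 further: LDLR protein level on the cell surface quantified by ELISA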", "conditions": "primary human coronary artery smooth muscle cells; actives raise or lower the signal", "values": [{"molecule": "CCC(C)(CC)c1cc(NC(=O)c2c(OC)cccc2OC)on1", "outcome": "inactive"}, {"molecule": "Nn1cnnc1", "outcome": "inactive"}, {"molecule": "CCCCCCCCOC(=O)c1ccccc1C(=O)OCCCCCCCC", "outcome": "inactive"}, {"molecule": "Clc1ccc(Cl)cc1", "outcome": "inactive"}, {"molecule": "Cc1ccccc1O", "outcome": "inactive"}, {"molecule": "Cc1cc(-c2ccc(N)c(C)c2)ccc1N", "outcome": "inactive"}, {"molecule": "CC#Cc1cc(C)nc(Nc2ccccc2)n1", "outcome": "inactive"}, {"molecule": "CO/C=C(/C(=O)OC)c1ccccc1COc1cccc(C(F)(F)F)n1", "outcome": "inactive"}, {"molecule": "ClC1=C(Cl)[C@]2(Cl)[C@@H]3[C@@H](Cl)[C@H]4O[C@H]4[C@@H]3C1(Cl)C2(Cl)Cl", "outcome": "inactive"}, {"molecule": "C=CC(=O)NCNC(=O)C=C", "outcome": "inactive"}, {"molecule": "CCCCCCCCCc1ccc(O)cc1", "AC50": "29.3 µM (active)"}, {"molecule": "N#Cc1ccc(N(CC(N)=O)CC(F)(F)F)cc1C(F)(F)F", "outcome": "inactive"}, {"molecule": "CCC(C)(c1ccc(O)cc1)c1ccc(O)cc1", "outcome": "inactive"}, {"molecule": "O=C(N[C@H]1CN2CCC1CC2)c1cc2ccoc2cn1", "outcome": "inactive"}, {"molecule": "ClC1=C(Cl)[C@]2(Cl)[C@@H]3[C@@H]4C[C@@H]([C@H]5O[C@@H]45)[C@@H]3[C@@]1(Cl)C2(Cl)Cl", "outcome": "inactive"}, {"molecule": "O=C(NC(=O)c1cc(F)c(F)cc1Cl)Nc1cc(F)ccc1N1CCC(C(=O)O)CC1", "outcome": "inactive"}, {"molecule": "O=S(=O)(O)C(F)(F)C(F)(F)C(F)(F)C(F)(F)C(F)(F)C(F)(F)F", "outcome": "inactive"}, {"molecule": "C1CC2OC2CC1C1CO1", "note": "(stereo not given)", "outcome": "inactive"}, {"molecule": "ClC1=C(Cl)[C@]2(Cl)[C@@H]3[C@H]4C[C@H]([C@@H]5O[C@H]45)[C@@H]3[C@@]1(Cl)C2(Cl)Cl", "outcome": "inactive"}, {"molecule": "C[C@]12CCC(=O)C=C1CC[C@@H]1[C@@H]2CC[C@]2(C)C(=O)CC[C@@H]12", "AC50": "4.9 µM (active)"}, {"molecule": "CCC(C)c1cc([N+](=O)[O-])cc([N+](=O)[O-])c1O", "note": "(stereo not given)", "outcome": "inactive"}, {"molecule": "CCC(=O)O[C@H]1CC[C@H]2[C@@H]3CCC4=CC(=O)CC[C@]4(C)[C@H]3CC[C@]12C", "outcome": "inactive"}, {"molecule": "Clc1ccc(C(Cl)(Cl)Cl)cc1", "outcome": "inactive"}, {"molecule": "Oc1ccc(Cl)cc1Cl", "outcome": "inactive"}, {"molecule": "C[C@]12CCC(=O)C=C1CC[C@@H]1[C@@H]2CC[C@@]2(C)[C@H]1CC[C@]2(C)O", "outcome": "inactive"}, {"molecule": "CC(C)C(=O)OCC(C)(C)C(OC(=O)C(C)C)C(C)C", "note": "(stereo not given)", "outcome": "inactive"}, {"molecule": "O=NN(c1ccccc1)c1ccccc1", "outcome": "inactive"}, {"molecule": "CCCCCCOC(=O)c1ccccc1C(=O)OCCCCCC", "outcome": "inactive"}, {"molecule": "Sc1ccccc1", "outcome": "inactive"}, {"molecule": "Clc1ccc(C(c2ccccc2Cl)C(Cl)(Cl)Cl)cc1", "note": "(stereo not given)", "AC50": "14.3 µM (active)"}, {"molecule": "c1cc2ccc3cccc4ccc(c1)c2c34", "AC50": "9.87 µM (active)"}, {"molecule": "CCCN(CCC)N=O", "outcome": "inactive"}]}]}
